Inhibition data for 91 compounds are collected here from PubChem BioAssay AID1021 (Emory University Molecular Libraries Screening Center, 2008).

Hit rate of the full screen: of about 220,000 compounds, about 2,100 (0.95%) were called active.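 How the source made its calls: active means compounds that cut the binding signal by more than half at the single screening dose; inactive means the rest.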 Only a selection was taken, and actives are over-represented in it overall.

The target in the experiment is Induced myeloid leukemia cell differentiation protein Mcl-1 (Homo sapiens) (UniProt Q07820). Nature of the experiment: disruptors of Mcl-1 and Bid BH3 peptide – biochemical, TR-FRET, 1536-well, primary screen (AID 1021).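 Further: His-tagged Mcl-1 with europium anti-His antibody binding Bid BH3 peptide; 0% = Mcl-1 plus peptide wells and 100% = peptide-only wells.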 Particulars: TR-FRET Mcl-1/Bid-Dy647 peptide binding, at 21.7 µM, active compounds read high. (In general: TR-FRET usually uses a lanthanide donor and a delayed reading to cut background.)
Sequence of Induced myeloid leukemia cell differentiation protein Mcl-1 (Homo sapiens) (Q07820 whole entry, looked up): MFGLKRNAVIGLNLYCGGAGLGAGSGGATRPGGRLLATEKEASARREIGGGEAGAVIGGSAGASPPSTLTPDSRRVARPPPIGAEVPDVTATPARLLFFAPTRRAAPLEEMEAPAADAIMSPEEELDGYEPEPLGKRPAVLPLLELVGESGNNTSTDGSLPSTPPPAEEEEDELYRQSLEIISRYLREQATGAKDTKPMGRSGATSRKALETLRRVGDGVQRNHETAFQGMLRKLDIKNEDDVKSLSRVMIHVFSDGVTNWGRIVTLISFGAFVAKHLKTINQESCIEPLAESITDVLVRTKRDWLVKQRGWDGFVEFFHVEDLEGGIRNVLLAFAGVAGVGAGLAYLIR
With `Cc1ccc(C2C3=C(Nc4[nH]n(-c5ccccc5)c(=O)c42)c2ccccc2C3=O)cc1` (stereo unspecified), the inhibition is 84.6% (active).
For `CCOC(=O)c1cnc2[nH]c3ccccc3n2c1=O` the value was 10.7% (inactive); for `O=C(O)/C=C/c1cn(Cc2ccccc2)nc1-c1cccs1`, -0.35% (inactive).
The value for `CS(=O)(=O)c1ccc2nc(NC(=O)c3ccc(N4CCCC4=O)cc3)sc2c1` was -53.4% (inactive); that for `N#CCC(=O)N/N=C/c1cn(Cc2ccc3ccccc3c2)c2ccccc12` was 25.7% (inactive).
For `COc1ccc(CN2CCCC(C(=O)c3ccc(Cl)cc3)C2)cc1Cn1cncn1` (stereo unspecified) the value was -25.6% (inactive).
For the compound `O=C(O)c1ccc(NS(=O)(=O)c2cccc3nsnc23)cc1`, the inhibition was 101% (active).
With `CC(=O)c1ccc(NC(=O)C(C)NCc2ccc(Cl)cc2)cc1` (stereo unspecified), the inhibition was 3.24% (inactive).
The value for `Cc1ccc(S/C(=N\S(=O)(=O)c2ccc(Cl)cc2)c2ccccc2)cc1` was 61.7% (active).
For `CC1COc2ccccc2N1C(=O)c1cccnc1Cl` (stereo unspecified) the value was -17.1% (inactive).
`CN=c1scc(-c2cc(OC)ccc2OC)n1/N=C/c1c(C)[nH]c2ccccc12`: the inhibition is 39.1% (inactive).
As for `O=C(CN1CCCCCC1)NCCN1C(=O)S/C(=C\c2ccccc2Cl)C1=O`, the inhibition was -7.27% (inactive).
For `COc1cc(OC)nc(N/N=C(\c2ccccc2)c2ccncc2)n1` the value was 1.66% (inactive); for `CCOc1cc(C(=S)N2CCOCC2)ccc1O`, 74.5% (active); for `NC(=O)c1ccc(NC(=O)COC(=O)C(Cc2ccccc2)NC(=O)c2ccccc2)cc1` (stereo unspecified), -18.9% (inactive).
Take `COc1ccc(NC(=O)CCN2C(=O)/C(=C/c3ccc4c(c3)OCO4)SC2=S)cc1`: the inhibition is -17% (inactive).
With `O=C(Oc1cccnc1)c1cc2ccccc2oc1=O`, the inhibition was 19.8% (inactive).
The value for `COc1ccc(Nc2ncnc3sc(-c4ccccc4)cc23)c(OC)c1` was -15% (inactive); that for `O=[N+]([O-])c1cc(Cl)cc(/C=N/NC(=S)Nc2cc(S(=O)(=O)N3CCOCC3)ccc2Cl)c1O` was 91.1% (active).
With `COc1cc(OC)cc(C(=O)Nc2ccc(S(=O)(=O)Nc3cc(C)on3)cc2)c1`, the inhibition was -2.64% (inactive).
Take `CN(c1ccccc1)S(=O)(=O)c1ccc(Cl)c(C(=O)OCC(=O)NCc2ccco2)c1`: the inhibition was -33.3% (inactive).
For `Clc1ccccc1CSc1nnc(-c2ccco2)c(-c2ccco2)n1` the value was 99.3% (active); for `Cc1c(C=O)c2ccccc2n1CC(=O)O`, -7.49% (inactive); for `COc1ccc2c(c1)C(C)=CC(C)(C)N2C(=O)Nc1ccccc1`, -36.6% (inactive).
The value for `O=S(=O)(c1cccc(-c2nnc3n2CCCCC3)c1)N1CCOCC1` was -26.9% (inactive); that for `CCOc1cc2c(cc1OCC)C(C(=O)O)C(c1ccc(OC)c(O)c1)N(C)C2=O` (stereo unspecified) was -21.7% (inactive); that for `CS(=O)(=O)c1ccc2nc(NC(=O)CN3CCCCCC3)sc2c1` was 55.1% (active).
The value for `CC(O)CNCCOc1cccc(Oc2ccccc2)c1` (stereo unspecified) was -8.32% (inactive).
With `Cc1ccc(N=Nc2c(C)[nH]n(-c3ccccc3)c2=O)cc1`, the inhibition is -11.4% (inactive).
For `Cc1ccc2nc(-c3cccc(Br)c3)cc(C(=O)Nn3cnnc3)c2c1` the value was -15.1% (inactive).
`Cc1cc(C)n(CC(C)NCc2c(C(=O)N3CCOCC3)nc3c(C)cccn23)n1` (stereo unspecified): the inhibition was -17.6% (inactive).
The value for `CCCNC(=O)NC(=O)COC(=O)CC(NC(N)=O)c1ccc(Cl)cc1` (stereo unspecified) was -14.2% (inactive).
For `CC/S(CC1CC1(Cl)Cl)=N\S(=O)(=O)c1ccc(C)cc1` (stereo unspecified) the value was -4.99% (inactive); for `CCOC(=O)CNC(=O)CSc1nnc(COc2ccc(Cl)cc2)n1CC`, 59% (active); for `COc1cccc(OC)c1CN(C)C(=O)c1cnccc1C(F)(F)F`, -18.2% (inactive).
For `Cc1cccc(NC(=S)NC23CN4CN(CN(C4)C2)C3)c1` the value was -75.3% (inactive); for `O=C(CN1CCOCC1)N/N=C/c1ccc(-c2ccc(Br)cc2)o1`, -11.9% (inactive).
As for `O=[N+]([O-])c1ccc(N/N=C/c2ccccc2)cc1`, the inhibition is -8.01% (inactive).
For `COc1ccc(N2C(=O)C3CCCN3C2c2cccc(OC)c2)cc1` (stereo unspecified) the value was -26.8% (inactive).
The value for `O=C(Oc1cccc(N2C(=O)C3C4c5ccccc5C(c5ccccc54)C3C2=O)c1)c1ccco1` (stereo unspecified) was 92% (active); that for `COC(=O)N(NC(=O)C(O)(C(C)C)C(C)C)c1ccccc1` was -9.27% (inactive); that for `O=C(COC(=O)Cn1cnc2ccccc2c1=O)NCc1ccccc1Cl` was 8.62% (inactive).
The value for `Cc1ccccc1CCN(CC(=O)NC1CCCCC1)C(=O)c1csnn1` was -16.2% (inactive); that for `Cc1ccc(C(=O)OC2=CC(=O)CC(C)(C)C2)cc1` was 89.4% (active); that for `Cc1cccc(NC(=O)c2ccc3ccccc3n2)n1` was -24% (inactive).
`N#Cc1c(N)nc2c(c1N)CC(C(F)(F)F)O2` (stereo unspecified): the inhibition was 1.45% (inactive).
As to `COc1ccc(C2c3c(C)nn(-c4ccccc4)c3NC(=O)N2c2ccccc2)cc1` (stereo unspecified), the inhibition is 76.8% (active).
For `CCS(=O)(=O)c1ccc(C(=O)NC)c(Cl)c1Cl` the value was -26.1% (inactive).
The value for `COc1ccc(CN2CCCC(CNC(=O)c3ccc(F)cc3)C2)cc1OC` (stereo unspecified) was -22.9% (inactive).
As for `COC(=O)CN1C(C)=Nc2ccc(Br)cc2C1c1ccccc1` (stereo unspecified), the inhibition is 67.2% (active).
The value for `COc1cc(C(=S)N2CCOCC2)ccc1O` was -30.2% (inactive).
The value for `NC1=NC(=O)S/C1=C\c1ccc(O)cc1` was -45.3% (inactive); that for `CS(=O)(=O)N(CC(=O)NC1CCCC1)Cc1ccc(F)cc1` was -0.58% (inactive); that for `Cc1c(C(=O)Nc2ccccc2)sc2nc3n(c(=O)c12)CCCCC3` was -9.14% (inactive).
The value for `COc1ccc(OC)c(C2N(c3ccccn3)C(=O)C3CCCN32)c1` (stereo unspecified) was 51.8% (active).
For `CCC(CC)C(=O)N1CC(=O)Nc2ccc(Br)cc2C1c1ccccc1` (stereo unspecified), the inhibition is -3.97% (inactive).
The value for `CCn1c(SCC(=O)NCc2ccco2)nnc1-c1ccc(N)cc1` was 75.2% (active); that for `COC(=O)c1c(NC(=O)c2c(Cl)cnn2C)sc(C)c1C` was -24% (inactive); that for `COc1ccc(C(=O)OCC(=O)NCC2CCCO2)cc1[N+](=O)[O-]` (stereo unspecified) was -15.9% (inactive).
For `COc1ccc(C(=O)NCC(=O)N/N=C/c2ccc([N+](=O)[O-])o2)cc1OC` the value was -51.1% (inactive).
Regarding `Cn1cccc1/C=N/NC(=O)CNc1cccc2ccccc12`, the inhibition is -45.9% (inactive).
For `COC(=O)c1c(C(=O)OC)c2n(c1C)CCS2` the value was -18.6% (inactive); for `CCn1c(COc2ccccc2)nnc1SCC(=O)NCc1ccco1`, -25.4% (inactive).
The value for `COc1ccc(C(=O)C2CCCN(Cc3ccc4nonc4c3)C2)c(C)c1` (stereo unspecified) was -14.3% (inactive).
With `O=C(O)CSc1nnc(-c2ccc3c(c2)OCO3)n1-c1ccccc1`, the inhibition was -2.66% (inactive).
The value for `Cc1ccc(N2CCN(/N=C/c3cccs3)CC2)cc1` was -7.6% (inactive); that for `COc1cc(/C=N/Nc2nc3ccccc3s2)ccc1O` was -5.09% (inactive); that for `Cn1nccc1NC(=O)Nc1ccc(OC(F)(F)F)cc1` was -8.69% (inactive).
For `CCOc1cc(C(=O)OCC(=O)Nc2cccc(C)c2)ccc1OCC(=O)N1CCOCC1` the value was -54% (inactive); for `CCc1ccccc1N1CN(Cc2ccco2)CNC1=S`, -26.9% (inactive); for `COc1ccc(CN(C)C(=S)Nc2ccc(Cl)cc2Cl)cc1`, -35.5% (inactive).
The value for `Cc1cc(F)ccc1NC(=O)C(C)n1c2ccccc2c2nc(=O)cc(C)n21` (stereo unspecified) was -4.95% (inactive); that for `CCOC(=O)c1cc2c(=O)[nH]c(C(Cl)(Cl)Cl)nc2o1` was 52% (active); that for `O=C1NNC(c2ccccc2)=N/C1=C\c1ccc(Cl)cc1` was -13.5% (inactive).
As for `O=[N+]([O-])c1cccc(Nc2c3ccccc3nc3ccccc23)c1`, the inhibition was -10.4% (inactive).
For `CCOC(=O)N/N=C1\CC(C)S(=O)(=O)c2ccc(Cl)cc21` (stereo unspecified) the value was -6.47% (inactive); for `Cc1cccn2c(CNCC(C)Oc3cccnc3)c(C(=O)N3CCOCC3)nc12` (stereo unspecified), -13.2% (inactive); for `COC(=O)CCCC1=CC2=C(c3ccccc3)C(=O)C(C)(OC(=O)C3CCCC3)C(=O)C2=CN1c1ccc(OC)cc1` (stereo unspecified), -60.4% (inactive).
The value for `O=C(O)CC1S/C(=N\N=C/c2ccccc2O)N(c2ccc(O)cc2)C1=O` (stereo unspecified) was -24.9% (inactive); that for `Cc1ccc(NC(=S)N2CCN(c3ncccn3)CC2)cc1C` was 92.2% (active).
Consider `O=[N+]([O-])C(=c1ccc2c(c1)N1C3=C(CCCC3)CC3CCCCC31N=2)[N+](=O)[O-]` (stereo unspecified), for which the inhibition was 78.9% (active).
In the case of `C=CCN(c1ccccc1C(=O)NCC(=O)OCC)S(=O)(=O)c1ccc(C)cc1`, the inhibition was -11.3% (inactive).
For `CCc1ccccc1NC(=O)CSc1nnc(-c2ccncc2)o1` the value was -14.6% (inactive).
For `COc1ccc2nc(NC(=O)c3ccc(Br)s3)sc2c1` the value was 4.41% (inactive); for `Cc1cc(/C=C2/C(=N)N3C(=NC2=O)SN=C3S(C)(=O)=O)c(C)n1-c1ccccc1`, -35.9% (inactive); for `Clc1ccc(C[n+]2cc(-c3ccc(Cl)cc3)n3c2CCC3)cc1`, -1.66% (inactive).
For `Cc1nccc(-c2ccc(-n3c(C)ccc3C)cc2)n1` the value was 6.3% (inactive).
Consider `COC(=O)CN1C(=O)C(O)=C(C(C)=O)C1c1ccc([N+](=O)[O-])cc1` (stereo unspecified), for which the inhibition was -31.9% (inactive).
For `CCOC(=O)c1c(NC(=S)NC)sc2c1CCCC2` the value was -22.5% (inactive); for `O=C(COC(=O)Cn1cnc2ccccc21)Nc1cccc2c1C(=O)c1ccccc1C2=O`, 52.5% (active).
The value for `O=C(N/N=C/c1ccc([N+](=O)[O-])o1)c1cn(-c2ccccc2)nc1-c1ccc(F)cc1` was 25.7% (inactive).

By inhibition is commonly meant the change of the read-out against control, counted positive when it falls.
